Among the data in PubChem BioAssay (NCI) are growth inhibition values, retold here.

Assay [1] in a line: NCI Yeast Anticancer Drug Screen. Data for the rad50 strain (AID 155).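 Note: 0% = growth of vehicle-only cultures of the same strain.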 The note with it: S. cerevisiae rad50 strain growth inhibition, hits give high values. The essentials: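 Vehicle-treated cultures provide the reference for the growth inhibition reported for compound-exposed, repair-deficient yeast.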
Assay [2] is described as follows: NCI Yeast Anticancer Drug Screen. Data for the mec2-1 strain (AID 157). The note with it: S. cerevisiae mec2-1 strain, hits give high values. The method, boiled down:
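Test agents were screened against the mec2-1 yeast strain, with defined DNA repair or cell cycle alteration. Growth was scored as inhibition against vehicle-only controls.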

Assay [3] can be described thus: NCI Yeast Anticancer Drug Screen. Data for the sgs1 mgt1 strain (AID 161).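 Note: 0% = growth of cultures given vehicle only.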 The note with it: S. cerevisiae sgs1 mgt1 strain, hits give high values. The essentials:
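Genetically altered yeast, compound exposure, growth inhibition relative to vehicle.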

Assay [4] can be described thus: NCI Yeast Anticancer Drug Screen. Data for the cln2 rad14 strain (AID 165).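 Note: 0% = growth equal to vehicle treated cultures.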 The note with it: S. cerevisiae cln2 rad14 strain, hits give high values. The method, boiled down:
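Growth of compound-exposed yeast (cln2 rad14 genotype) measured and expressed as inhibition relative to vehicle.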

Assay [5] is described as follows: NCI Yeast Anticancer Drug Screen. Data for the bub3 strain (AID 167). The note with it: S. cerevisiae bub3 mutant strain, hits give high values. The method, boiled down:
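Mutant yeast screening strain plus compound; vehicle-treated cultures serve as the 0% inhibition reference.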

The nature of assay [6]: NCI Yeast Anticancer Drug Screen. Data for the mlh1 rad18 strain (AID 175). The note with it: S. cerevisiae mlh1 rad18 strain growth inhibition, hits give high values. The essentials: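 In this whole-cell yeast screen, a strain with altered DNA damage repair is challenged with compound, and its growth is measured against matched vehicle-treated controls.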
The mark [7] stands for this setting: at 5.0 µM (retest, dose inferred, filed as 0.5).
Setting [8] is: at 50.0 µM (retest, dose inferred, filed as 5.0).

Each structure is given as a SMILES string. Where “and” joins values, the source holds several entries; their conditions need not be identical. Equal entries are not always repeated. The panel holds about 79,000 compounds, 15% with a hit somewhere; the sample as a whole holds those more often. Values without a mark were called inactive. Calls of active or inactive are those of the source. Cut-off read from the data, not from the text of the source: active = growth inhibition above about 70%; inactive = the rest.

With `CC(=O)OC1OC(=O)C(C)(C(C)=O)C1C` (stereo unspecified), the growth inhibition in assay [1] (setting [7]) was 19%; in assay [1] (setting [8]) it was 95% (active); in assay [1] (at 50.0 µM), 89.9% (active); in assay [2] (setting [7]) it was 10%; in assay [2] (setting [8]), 96% (active); in assay [2] (at 50.0 µM) it was 89.6% (active). Further, the growth inhibition in assay [3] (setting [7]) is 25%; in assay [3] (setting [8]), 93% (active); in assay [3] (at 50.0 µM), 89.9% (active); in assay [4] (setting [7]) it was 27%; in assay [4] (setting [8]) it was 81% (active); in assay [4] (at 50.0 µM), 83.2% (active). Moreover, the growth inhibition in assay [5] (setting [7]) is 23%; in assay [5] (setting [8]), 93% (active); in assay [5] (at 50.0 µM) it was 89.2% (active); in assay [6] (setting [7]), 22%; in assay [6] (setting [8]), 96% (active); in assay [6] (at 50.0 µM), 89.6% (active).

In the case of `O=C(CON1C(=O)c2ccccc2C1=O)c1ccccc1`, the growth inhibition in assay [1] (setting [7]) is -3%; in assay [1] (setting [8]) it was 19%; in assay [1] (at 50.0 µM), 91.2% (active); in assay [2] (setting [7]), 8%; in assay [2] (setting [8]) it was 29%; in assay [2] (at 50.0 µM) it was 52%. Besides, the growth inhibition in assay [3] (setting [7]) is 6%; in assay [3] (setting [8]) it was 21%; in assay [3] (at 50.0 µM), 55.1%; in assay [4] (setting [7]), -5%; in assay [4] (setting [8]), -8%; in assay [4] (at 50.0 µM), -3.15%. Moreover, the growth inhibition was -7% in assay [5] (setting [7]); 32% in assay [5] (setting [8]); 80.5% (active) in assay [5] (at 50.0 µM); -16% in assay [6] (setting [7]); 18% in assay [6] (setting [8]); 76.2% (active) in assay [6] (at 50.0 µM).

For `COc1cccc(NC(=S)C(C#N)C(=O)Nc2cccc(C(F)(F)F)c2)c1` (stereo unspecified), the growth inhibition is 66% in assay [1] (setting [7]); 95% (active) in assay [1] (setting [8]); 78.2% (active) in assay [1] (at 50.0 µM); 74% (active) in assay [2] (setting [7]); 97% (active) in assay [2] (setting [8]); 84.9% (active) in assay [2] (at 50.0 µM). Besides, the growth inhibition in assay [3] (setting [7]) was 52%; in assay [3] (setting [8]), 91% (active); in assay [3] (at 50.0 µM), 85.5% (active); in assay [4] (setting [7]), 52%; in assay [4] (setting [8]) it was 88% (active); in assay [4] (at 50.0 µM) it was 43.1%. Further, the growth inhibition was 48% in assay [5] (setting [7]); 95% (active) in assay [5] (setting [8]); 87% (active) in assay [5] (at 50.0 µM); 88% (active) in assay [6] (setting [7]); 96% (active) in assay [6] (setting [8]); 70.5% (active) in assay [6] (at 50.0 µM).

Regarding `CCCC1=CCCC1`, the growth inhibition in assay [1] (setting [7]) was 2%; in assay [1] (setting [8]), 8%; in assay [1] (at 50.0 µM), 91.1% (active); in assay [2] (setting [7]), 2%; in assay [2] (setting [8]), -6%; in assay [2] (at 50.0 µM), 92.5% (active). Moreover, the growth inhibition in assay [3] (setting [7]) was -1%; in assay [3] (setting [8]) it was 1%; in assay [3] (at 50.0 µM), 50.9%; in assay [4] (setting [7]), 0%; in assay [4] (setting [8]) it was 2%; in assay [4] (at 50.0 µM), 50%. Also, the growth inhibition was 1% in assay [5] (setting [7]); 1% in assay [5] (setting [8]); 96.8% (active) in assay [5] (at 50.0 µM); 0% in assay [6] (setting [7]); 5% in assay [6] (setting [8]); 50.2% in assay [6] (at 50.0 µM).

Turning to `NCC(=O)OCN1C(=O)C2C3C=CC(C2C1=O)C1C2C(=O)N(COC(=O)CN)C(=O)C2C31` (stereo unspecified), the growth inhibition in assay [1] (setting [7]) is 28%; in assay [1] (setting [8]), 63%; in assay [1] (at 50.0 µM) it was -5.35% and 24%; in assay [2] (setting [7]), 20%; in assay [2] (setting [8]) it was 39%; in assay [2] (at 50.0 µM), 8.65% and -62%. The growth inhibition in assay [3] (setting [7]) was 25%; in assay [3] (setting [8]), 45%; in assay [3] (at 50.0 µM), 4.85% and -30.4%; in assay [4] (setting [7]) it was 21%; in assay [4] (setting [8]), 55%; in assay [4] (at 50.0 µM) it was 23.5% and -6.55%. Moreover, the growth inhibition was 24% in assay [5] (setting [7]); 68% in assay [5] (setting [8]); -15.2% and -46.8% in assay [5] (at 50.0 µM); 26% in assay [6] (setting [7]); 71% (active) in assay [6] (setting [8]); -18.6% and -43.7% in assay [6] (at 50.0 µM).

As for `COC(O)C(=O)c1c2c(cc3c1CCC3)CCCC2` (stereo unspecified), the growth inhibition in assay [1] (setting [7]) is 96% (active); in assay [1] (setting [8]), 100% (active); in assay [1] (at 50.0 µM), 81.1% (active); in assay [2] (setting [7]), 98% (active); in assay [2] (setting [8]), 99% (active); in assay [2] (at 50.0 µM) it was 88.4% (active). Besides, the growth inhibition was 98% (active) in assay [3] (setting [7]); 99% (active) in assay [3] (setting [8]); 89.1% (active) in assay [3] (at 50.0 µM); 85% (active) in assay [4] (setting [7]); 100% (active) in assay [4] (setting [8]); 91.7% (active) in assay [4] (at 50.0 µM). The growth inhibition in assay [5] (setting [7]) is 99% (active); in assay [5] (setting [8]), 100% (active); in assay [5] (at 50.0 µM) it was 90.5% (active); in assay [6] (setting [7]) it was 98% (active); in assay [6] (setting [8]) it was 100% (active); in assay [6] (at 50.0 µM) it was 92.5% (active).

On to `CCOC(=O)C1=C(C(=O)c2ccc(C)cc2)C(c2cccc([N+](=O)[O-])c2)C(C(=O)c2ccc(C)cc2)=C(C(=O)OCC)N1`, for which the growth inhibition in assay [1] (setting [7]) is 4%; in assay [1] (setting [8]), 55%; in assay [1] (at 50.0 µM) it was 60.6%; in assay [2] (setting [7]) it was 3%; in assay [2] (setting [8]), 69%; in assay [2] (at 50.0 µM) it was 78% (active). Further, the growth inhibition in assay [3] (setting [7]) is 8%; in assay [3] (setting [8]) it was 47%; in assay [3] (at 50.0 µM) it was 61.1%; in assay [4] (setting [7]), -3%; in assay [4] (setting [8]) it was 2%; in assay [4] (at 50.0 µM), 19.3%. Besides, the growth inhibition is 2% in assay [5] (setting [7]); 61% in assay [5] (setting [8]); 76.2% (active) in assay [5] (at 50.0 µM); 0% in assay [6] (setting [7]); -17% in assay [6] (setting [8]); 78.9% (active) in assay [6] (at 50.0 µM).
